Data reported in PubChem BioAssay (NCI).
The panel holds about 79,000 compounds, 15% with a hit somewhere; the sample as a whole holds those more often. The source made the active and inactive calls. Cut-off read from the data, not from the text of the source: active = growth inhibition above about 70%; inactive = the rest.

Assays:
[1] = NCI Yeast Anticancer Drug Screen. Data for the rad50 strain (AID 155);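 note: 0% = growth of vehicle-only cultures of the same strain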; conditions: S. cerevisiae rad50 strain growth inhibition; at 50.0 µM; stronger effect = higher value
Outline: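 Yeast carrying a defined DNA repair defect were exposed to test compounds, and growth was compared with vehicle-treated controls to give percent inhibition.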

[2] = NCI Yeast Anticancer Drug Screen. Data for the mec2-1 strain (AID 157); conditions: S. cerevisiae mec2-1 strain, at 50.0 µM, stronger effect = higher value
Outline: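 Growth inhibition is read against vehicle-treated controls after compound exposure of the mec2-1 yeast strain, which is defective in DNA damage repair or cell cycle control.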

[3] = NCI Yeast Anticancer Drug Screen. Data for the sgs1 mgt1 strain (AID 161);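 note: 0% = growth of cultures given vehicle only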; conditions: S. cerevisiae sgs1 mgt1 strain, at 50.0 µM, stronger effect = higher value
Outline: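 Percent growth inhibition was derived by comparing compound-exposed mutant yeast with vehicle-exposed cultures. The strain carries alterations in DNA damage repair.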

[4] = NCI Yeast Anticancer Drug Screen. Data for the cln2 rad14 strain (AID 165);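 note: 0% = growth equal to vehicle treated cultures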; conditions: S. cerevisiae cln2 rad14 strain, at 50.0 µM, stronger effect = higher value
Outline: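 Growth inhibition, relative to vehicle-treated controls, is the read-out. The test organism is a yeast strain with defined genetic alterations, cln2 rad14.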

[5] = NCI Yeast Anticancer Drug Screen. Data for the bub3 strain (AID 167); conditions: S. cerevisiae bub3 mutant strain, at 50.0 µM, stronger effect = higher value
Outline: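 Compounds were applied to a genetically altered yeast strain carrying a cell-cycle control defect. Growth inhibition was scored against vehicle-treated controls.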

[6] = NCI Yeast Anticancer Drug Screen. Data for the mlh1 rad18 strain (AID 175); conditions: S. cerevisiae mlh1 rad18 strain growth inhibition; at 50.0 µM; stronger effect = higher value
Outline: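 Cells of a genetically altered yeast strain, deficient in DNA damage repair, were treated with compound. Their growth was then compared with that of vehicle-treated cultures to give inhibition.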

Measured: growth inhibition

CCc1ccc(Cc2ccc(CC)c(NC(=O)C(=O)C3NC(=S)NC3=O)c2CC)c(CC)c1NC(=O)C(=O)C1NC(=S)NC1=O (stereo unspecified)
inactive: [1] -5.2% | [2] -9.5% | [3] 5.25% | [4] 5.1% | [5] 3.85% | [6] -3.65%

O=C(CS(=O)(=O)Cc1ccccc1)N1CCOCC1
inactive: [1] -9.4% | [2] -13.3% | [3] -6.55% | [4] -3.8% | [5] -3% | [6] -27.5%

Cc1ccc(C2(C)NC(=S)N(NC(N)=S)C2=S)cc1 (stereo unspecified)
inactive: [1] 32.3% | [2] 19.8% | [3] 7.15% | [4] 3.25% | [5] 4.65% | [6] 21.8%

O=C(O)CNCCO
inactive: [1] -0.35% | [2] 7.75% | [3] 6.65% | [4] 0% | [5] 22.2% | [6] -0.25%

CC1(C)OC2COC3(COC(C)(C)O3)C(O)C2O1 (stereo unspecified)
inactive: [1] -9.05% | [2] 0.2% | [3] 4.15% | [4] -3.7% | [5] -6.2% | [6] -24.8%

CSCCCNC(=O)c1csc(-c2csc(CCNC(=O)[C@@H](NSc3ccccc3[N+](=O)[O-])[C@@H](C)O)n2)n1
inactive: [1] 0.15% | [2] 6.05% | [3] 1.3% | [4] -22.1% | [5] 0.95% | [6] 18.9%

CC1CC(OC(=O)c2ccccc2)CCC1=O (stereo unspecified)
inactive: [1] -5.6% | [2] -2.85% | [3] -7.65% | [4] 14.5% | [5] 15.6% | [6] -7.8%

CCCCN1C(=O)C(NC(C)=O)C1COC(C)(C)C (stereo unspecified)
inactive: [1] -21.9% | [2] -5.2% | [3] -28.4% | [4] -8.65% | [5] -28.1% | [6] -35.5%

Cc1ccc(S(=O)(=O)O/N=C2\CCC\C2=C/c2ccccc2)cc1
inactive: [1] 7.65% | [2] -2.25% | [3] 26% | [4] 14.6% | [5] -8.55% | [6] 23.8%

C=CN1C(=O)NC2(CCCCC2)C1=O
inactive: [1] -33.8% | [2] -40% | [3] -40.4% | [4] 7.55% | [5] -10.3% | [6] -25.6%

Clc1ccc2sc3c(c2c1)CCNC3
inactive: [1] 2.8% | [2] 0.1% | [3] -6.75% | [4] -31.4% | [5] -26% | [6] 13.6%

O=C(NC(Cc1ccc(O)cc1)C(=O)O)C(=O)c1c[nH]c2ccc([N+](=O)[O-])cc12 (stereo unspecified)
inactive: [1] 3.45% | [2] 1.45% | [3] -23.1% | [4] 0.45% | [5] 2.8% | [6] 26.9%

CCc1ccccc1OCC1CO1 (stereo unspecified)
inactive: [1] 10.9% | [2] 3.5% | [3] 11.2% | [4] 2.2% | [5] -11.9% | [6] 18.2%

CSC1=C(c2ccc(Cl)cc2)SC(N2CCCCC2)N1c1ccc([N+](=O)[O-])cc1 (stereo unspecified)
inactive: [1] 0.55% | [2] -0.05% | [3] 1.7% | [4] 5.2% | [5] 5.4% | [6] 4.9%

CCOC(OCC)C1CC=CCC1 (stereo unspecified)
inactive: [1] 0.1% | [2] -1.65% | [3] -6.7% | [4] -13.1% | [5] -6.4% | [6] -0.95%

CCC1(c2ccc(N3C(=O)c4cc(OC)c(OC)cc4C3=O)cc2)CCC(=O)NC1=O (stereo unspecified)
inactive: [1] -6.25% | [2] 7.65% | [3] -7.25% | [4] -16.1% | [5] -16% | [6] -32.8%

COc1ccc(C)cc1NC(=S)NC(=O)C(C)Oc1ccccc1 (stereo unspecified)
inactive: [1] 11.8% | [2] 46.5% | [3] 59.5% | [4] -27% | [5] 28.6% | [6] 32.9%

CCOC(=O)NNC(=O)c1ccccc1N(C)C
inactive: [1] -12.4% | [2] -18.6% | [3] -7.05% | [4] -13.7% | [5] 25.1% | [6] -4.45%

COC(=O)C1C(=O)C=C(O)C2CCCCC21 (stereo unspecified)
inactive: [1] 2.05% | [2] -2.85% | [3] -0.35% | [4] -63% | [5] -30.9% | [6] 2.5%

CC(C)=C1C(=O)C[C@@]2(C)C[C@H]3OC3(C)CC/C=C(/C)CCC12 (stereo partly specified)
inactive: [1] 14.9% | [2] 11.7% | [3] 19.8% | [4] 12.9% | [5] 30.2% | [6] -62.5%

COCCCNC1=C(C#N)C(=O)NC(c2cccc([N+](=O)[O-])c2)S1 (stereo unspecified)
inactive: [1] -9.7% | [2] -27.4% | [3] 1.75% | [4] 7.85% | [5] -9.8% | [6] -32.7%

OC1CC2CCCCC2CC1C1CCCCC1 (stereo unspecified)
inactive: [1] 4.15% | [2] -11.2% | [3] -7.25% | [4] -25.6% | [5] -23.7% | [6] 0.85%

O=C1CCCCCCCCCCC1Br (stereo unspecified)
inactive: [1] 43.2% | [2] 3.15% | [3] 34.4% | [4] 31.9% | [5] 23.3% | [6] 21.4%

COc1ccc(S(=O)Cc2cc(OC)c(OC)c(OC)c2)cc1 (stereo unspecified)
inactive: [1] -7.9% | [2] -19.9% | [3] -61.7% | [4] -19.8% | [5] -14.3% | [6] -23.7%

CCCNC1CC(n2cc(C)c(=O)[nH]c2=O)OC1CO (stereo unspecified)
inactive: [1] -11.4% | [2] -7.85% | [3] -25.3% | [4] -14.7% | [5] -31.8% | [6] -26.8%

C/C=N\C(N)=S
inactive: [1] 1.45% | [2] -1.3% | [3] 4.8% | [4] 9.05% | [5] 9.8% | [6] 1%

CSCCC(NCc1c(O)ccc2ccc(=O)oc12)C(=O)O (stereo unspecified)
inactive: [1] -35.6% | [2] -9.1% | [3] -27.9% | [4] 7.45% | [5] 0.95% | [6] -38%

O=C1SCC(O)=C1/C=N/Nc1nc2ccccc2o1
inactive: [1] -11.9% | [2] 6.45% | [3] 27.1% | [4] 31.7% | [5] 13.2% | [6] 12.3%

CCOC(=O)Cc1ccc(-c2csc(Nc3ccc(Cl)cc3)n2)cc1
inactive: [1] 49.9% | [2] 22.4% | [3] 35% | [4] 24.2% | [5] 24.8% | [6] 48.9%

CCOC(=O)CCCCCCCCCC[N+](CC)(CC)CC(=O)c1ccc(NC(C)=O)cc1
inactive: [1] -1.05% | [2] -2.35% | [3] 3.5% | [4] 12.3% | [5] 16.8% | [6] -0.1%

CCCCCCCCCCCCCCCCCCNC(=S)N(C)C
inactive: [1] 18.8% | [2] 0.2% | [3] 8.1% | [4] 1.25% | [5] 38.6% | [6] 5.05%

Clc1ccc(-c2c3nc(c(-c4ccc(Cl)cc4)c4ccc([nH]4)c(-c4ccc(Cl)cc4)c4nc(c(-c5ccc(Cl)cc5)c5ccc2[nH]5)C=C4)C=C3)cc1
inactive: [1] -30.6% | [2] -17.9% | [3] -12.4% | [4] 15.8% | [5] -14.3% | [6] -18.9%

C=CCOC(=O)C(F)(F)F
inactive: [1] 0.15% | [2] -4.25% | [3] -0.7% | [4] 4.35% | [5] 6.85% | [6] -1.4%

Cn1ccnc1CC(C)(O)c1ccccc1 (stereo unspecified)
inactive: [1] -13.2% | [2] -17.4% | [3] -44.9% | [4] 3.9% | [5] -23.4% | [6] 6.8%

CC(C)CCC(C)C1CCC2C3CC/C(=N/Nc4ccc([N+](=O)[O-])cc4[N+](=O)[O-])C(C)(CCC(=O)O)C3CCC12C (stereo unspecified)
inactive: [1] -45.8% | [2] -12.2% | [3] -24.9% | [4] -24.2% | [5] -0.1% | [6] -3.4%

O=C(OC1CCC2(CC1)N=NC1(CCC(OC(=O)c3ccccc3)CC1)S2)c1ccccc1 (stereo unspecified)
inactive: [1] -1.15% | [2] 18.3% | [3] -2.25% | [4] -7.6% | [5] -1.1% | [6] 8.1%

CCCCCCCCCCCCCCCCCCN=C=O
inactive: [1] -23.6% | [2] -45.8% | [3] -17.8% | [4] -10.8% | [5] -31.8% | [6] -39%

CC[N+](C)(CC)c1cccc(OC(=O)Nc2ccc(OC)cc2)c1
inactive: [1] 6% | [2] 5.25% | [3] 3.35% | [4] -5.7% | [5] 1.05% | [6] 14.3%

OC(COc1c2ccccc2nc2ccccc12)CN1CCN(c2ccccc2)CC1 (stereo unspecified)
inactive: [1] 21.9% | [2] -5.45% | [3] 6.5% | [4] 9% | [5] 0.9% | [6] 19.9%

Cc1ccccc1Nc1n[nH]c(=O)n1-c1ccccc1C
inactive: [1] 4.05% | [2] 6.65% | [3] 1.75% | [4] -12.5% | [5] 1.15% | [6] 2.9%

CCCOc1ncnc2nc[nH]c12
inactive: [1] 7.3% | [2] -6.05% | [3] 1.55% | [4] -6.4% | [5] 5.3% | [6] 19.7%
